# Data published in PMC7862700, “An all-to-all approach to the identification of sequence-specific readers for epigenetic DNA modifications on cytosine”.
# Columns and labels:
# Test in all cases: DAPPL (digital affinity profiling via proximity ligation, sequencing); 10 mM Tris-HCl pH 7.5, 50 mM NaCl, 1 mM DTT, 4% glycerol, room temperature, 30 min; GST-TFs on glutathione beads, 16-mer random dsDNA library, 0.1% formaldehyde crosslink after washing; high values mean tight binding
# FEV = target: T1, FEV (Homo sapiens, UniProt Q99581 1-238); conditions: protein: recombinant; tags: N-terminal GST; dsDNA, one strand shown
# T1 sequence: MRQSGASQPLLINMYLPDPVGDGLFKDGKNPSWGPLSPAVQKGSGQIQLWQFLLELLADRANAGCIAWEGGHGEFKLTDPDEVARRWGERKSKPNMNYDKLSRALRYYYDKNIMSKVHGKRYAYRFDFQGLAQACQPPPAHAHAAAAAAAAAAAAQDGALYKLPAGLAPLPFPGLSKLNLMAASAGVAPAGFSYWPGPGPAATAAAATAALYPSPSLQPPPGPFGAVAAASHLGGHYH
# Procedure, shortened: (§1)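 GST fusions of human transcription factors were expressed in yeast and captured with glutathione beads. Once given DNA barcodes and pooled alongside a tag-only sample, they were incubated for 30 min at room temperature with 200 nmole of a random double-stranded 16-mer DNA library in Tris/NaCl/DTT/glycerol buffer, then washed, crosslinked (0.1% formaldehyde), proximity-ligated, PCR-amplified and sequenced on an Illumina NextSeq500. The binding signal of each hexamer is its read frequency for a factor divided by its frequency for the tag-only sample.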
# ETV5 = ETV5 (Homo sapiens, UniProt P41161 1-510); conditions: protein: recombinant; tags: N-terminal GST; dsDNA, one strand shown
# Sequence of ETV5 (P41161 whole entry): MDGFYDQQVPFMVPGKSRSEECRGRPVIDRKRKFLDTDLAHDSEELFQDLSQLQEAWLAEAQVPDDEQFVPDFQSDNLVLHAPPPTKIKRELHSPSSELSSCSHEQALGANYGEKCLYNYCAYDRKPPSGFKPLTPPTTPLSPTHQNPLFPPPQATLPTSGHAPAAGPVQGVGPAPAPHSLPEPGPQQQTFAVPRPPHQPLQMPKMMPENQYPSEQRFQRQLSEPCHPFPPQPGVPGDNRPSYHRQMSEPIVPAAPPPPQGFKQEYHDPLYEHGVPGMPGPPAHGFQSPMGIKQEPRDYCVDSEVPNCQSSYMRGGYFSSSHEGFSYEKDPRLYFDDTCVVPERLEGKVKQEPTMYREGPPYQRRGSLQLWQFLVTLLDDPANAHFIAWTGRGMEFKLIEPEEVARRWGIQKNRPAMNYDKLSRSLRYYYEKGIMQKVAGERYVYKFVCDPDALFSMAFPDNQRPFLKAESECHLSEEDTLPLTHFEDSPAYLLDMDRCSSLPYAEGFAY
# Procedure, shortened: as §1
# HSF1 = HSF1 (Homo sapiens, UniProt Q00613 1-529); conditions: protein: recombinant; tags: N-terminal GST; chain copies: 3; dsDNA, one strand shown
# Sequence of HSF1 (Q00613 whole entry): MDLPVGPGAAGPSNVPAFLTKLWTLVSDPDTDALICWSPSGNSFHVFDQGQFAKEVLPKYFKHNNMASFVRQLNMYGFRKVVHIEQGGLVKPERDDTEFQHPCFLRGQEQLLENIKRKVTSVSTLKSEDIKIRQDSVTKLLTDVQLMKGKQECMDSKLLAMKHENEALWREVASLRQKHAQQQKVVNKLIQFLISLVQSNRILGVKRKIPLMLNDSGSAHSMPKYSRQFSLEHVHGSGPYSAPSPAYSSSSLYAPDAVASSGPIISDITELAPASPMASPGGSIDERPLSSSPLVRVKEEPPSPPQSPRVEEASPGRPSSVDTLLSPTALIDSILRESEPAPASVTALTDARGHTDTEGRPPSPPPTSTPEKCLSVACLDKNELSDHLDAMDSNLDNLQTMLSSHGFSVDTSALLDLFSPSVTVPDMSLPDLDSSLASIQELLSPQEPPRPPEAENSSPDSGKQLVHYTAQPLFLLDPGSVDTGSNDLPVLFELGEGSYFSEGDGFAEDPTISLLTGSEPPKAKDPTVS
# Procedure, shortened: as §1
# SPIC = target: T2, SPIC (Homo sapiens, UniProt Q8N5J4 1-248); conditions: protein: recombinant; tags: N-terminal GST; dsDNA, one strand shown
# T2 sequence: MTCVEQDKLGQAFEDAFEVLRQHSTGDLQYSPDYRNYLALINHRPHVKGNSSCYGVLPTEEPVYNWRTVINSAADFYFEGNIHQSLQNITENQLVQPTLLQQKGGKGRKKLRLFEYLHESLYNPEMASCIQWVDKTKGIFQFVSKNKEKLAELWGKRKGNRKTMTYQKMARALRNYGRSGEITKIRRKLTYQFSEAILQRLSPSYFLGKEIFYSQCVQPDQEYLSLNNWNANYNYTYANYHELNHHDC
# Procedure, shortened: as §1
# ELF4 = ELF4 (Homo sapiens, UniProt Q99607 1-663); conditions: protein: recombinant; tags: N-terminal GST; dsDNA, one strand shown
# Sequence of ELF4 (Q99607 whole entry): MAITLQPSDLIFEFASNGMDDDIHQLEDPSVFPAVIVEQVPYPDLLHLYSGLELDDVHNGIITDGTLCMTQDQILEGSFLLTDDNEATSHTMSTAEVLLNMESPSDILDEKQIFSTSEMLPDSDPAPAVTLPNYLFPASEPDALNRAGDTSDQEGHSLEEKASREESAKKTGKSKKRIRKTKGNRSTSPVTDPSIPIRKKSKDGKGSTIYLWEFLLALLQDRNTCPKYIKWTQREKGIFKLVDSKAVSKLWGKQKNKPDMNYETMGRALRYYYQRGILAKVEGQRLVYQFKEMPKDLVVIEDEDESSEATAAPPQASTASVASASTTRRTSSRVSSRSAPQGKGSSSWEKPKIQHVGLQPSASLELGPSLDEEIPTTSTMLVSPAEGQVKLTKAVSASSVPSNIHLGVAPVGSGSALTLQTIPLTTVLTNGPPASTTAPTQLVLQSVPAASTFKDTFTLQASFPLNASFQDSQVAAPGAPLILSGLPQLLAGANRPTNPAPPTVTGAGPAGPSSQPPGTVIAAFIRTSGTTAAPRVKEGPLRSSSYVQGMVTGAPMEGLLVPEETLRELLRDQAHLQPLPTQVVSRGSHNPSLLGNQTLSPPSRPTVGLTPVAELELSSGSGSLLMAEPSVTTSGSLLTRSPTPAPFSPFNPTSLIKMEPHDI
# Procedure, shortened: as §1
# ELK4 = target: T3, ELK4 (Homo sapiens, UniProt P28324-2 1-405); conditions: protein: recombinant; tags: N-terminal GST; dsDNA, one strand shown
# T3 sequence: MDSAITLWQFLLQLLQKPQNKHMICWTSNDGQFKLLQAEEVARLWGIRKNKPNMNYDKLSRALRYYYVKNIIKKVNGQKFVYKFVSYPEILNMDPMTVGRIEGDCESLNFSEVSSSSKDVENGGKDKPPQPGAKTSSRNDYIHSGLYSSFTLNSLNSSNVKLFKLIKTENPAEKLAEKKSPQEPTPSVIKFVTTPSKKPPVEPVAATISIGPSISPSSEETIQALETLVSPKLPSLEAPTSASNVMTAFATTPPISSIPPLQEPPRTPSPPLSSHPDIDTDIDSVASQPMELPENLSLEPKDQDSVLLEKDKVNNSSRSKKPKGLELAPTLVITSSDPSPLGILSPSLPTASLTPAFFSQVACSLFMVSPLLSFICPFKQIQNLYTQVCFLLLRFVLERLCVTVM
# Procedure, shortened: as §1
# ETV2 = target: T4, ETV2 (Homo sapiens, UniProt O00321 1-342); conditions: protein: recombinant; tags: N-terminal GST; dsDNA, one strand shown
# T4 sequence: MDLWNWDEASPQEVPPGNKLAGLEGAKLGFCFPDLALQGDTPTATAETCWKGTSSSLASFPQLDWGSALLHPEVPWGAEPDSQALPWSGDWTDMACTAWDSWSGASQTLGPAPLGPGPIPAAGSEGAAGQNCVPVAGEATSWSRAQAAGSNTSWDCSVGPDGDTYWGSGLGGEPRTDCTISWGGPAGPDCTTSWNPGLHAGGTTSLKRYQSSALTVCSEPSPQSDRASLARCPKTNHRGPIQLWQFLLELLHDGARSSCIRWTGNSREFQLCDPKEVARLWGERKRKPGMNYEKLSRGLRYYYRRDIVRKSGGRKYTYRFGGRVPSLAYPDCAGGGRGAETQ
# Procedure, shortened: as §1
# ELF3 = target: T5, ELF3 (Homo sapiens, UniProt P78545 1-371); conditions: protein: recombinant; tags: N-terminal GST; dsDNA, one strand shown
# T5 sequence: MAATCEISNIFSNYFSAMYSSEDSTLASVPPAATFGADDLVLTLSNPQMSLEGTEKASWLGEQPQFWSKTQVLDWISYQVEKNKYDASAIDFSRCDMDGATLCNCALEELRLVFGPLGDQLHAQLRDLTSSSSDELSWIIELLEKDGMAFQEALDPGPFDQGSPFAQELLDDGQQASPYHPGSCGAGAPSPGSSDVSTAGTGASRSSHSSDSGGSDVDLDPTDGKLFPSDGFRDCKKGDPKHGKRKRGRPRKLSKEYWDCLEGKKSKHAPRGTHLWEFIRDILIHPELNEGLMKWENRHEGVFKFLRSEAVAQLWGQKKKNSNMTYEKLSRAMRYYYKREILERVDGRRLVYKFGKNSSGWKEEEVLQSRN
# Procedure, shortened: as §1
# CRX = CRX (Homo sapiens, UniProt O43186 1-299); conditions: protein: recombinant; tags: N-terminal GST; dsDNA, one strand shown
# Sequence of CRX (O43186 whole entry): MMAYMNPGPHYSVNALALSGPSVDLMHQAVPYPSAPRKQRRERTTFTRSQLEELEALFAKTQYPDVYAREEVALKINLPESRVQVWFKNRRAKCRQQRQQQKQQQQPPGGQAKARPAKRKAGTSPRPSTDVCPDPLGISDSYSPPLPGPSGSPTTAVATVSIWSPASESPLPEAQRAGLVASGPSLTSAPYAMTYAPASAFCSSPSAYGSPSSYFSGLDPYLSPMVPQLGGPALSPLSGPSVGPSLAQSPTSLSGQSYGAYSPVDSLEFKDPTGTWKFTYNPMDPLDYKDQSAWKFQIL
# Procedure, shortened: as §1
# ETV1 = ETV1 (Homo sapiens, UniProt P50549 1-477); conditions: protein: recombinant; tags: N-terminal GST; dsDNA, one strand shown
# Sequence of ETV1 (P50549 whole entry): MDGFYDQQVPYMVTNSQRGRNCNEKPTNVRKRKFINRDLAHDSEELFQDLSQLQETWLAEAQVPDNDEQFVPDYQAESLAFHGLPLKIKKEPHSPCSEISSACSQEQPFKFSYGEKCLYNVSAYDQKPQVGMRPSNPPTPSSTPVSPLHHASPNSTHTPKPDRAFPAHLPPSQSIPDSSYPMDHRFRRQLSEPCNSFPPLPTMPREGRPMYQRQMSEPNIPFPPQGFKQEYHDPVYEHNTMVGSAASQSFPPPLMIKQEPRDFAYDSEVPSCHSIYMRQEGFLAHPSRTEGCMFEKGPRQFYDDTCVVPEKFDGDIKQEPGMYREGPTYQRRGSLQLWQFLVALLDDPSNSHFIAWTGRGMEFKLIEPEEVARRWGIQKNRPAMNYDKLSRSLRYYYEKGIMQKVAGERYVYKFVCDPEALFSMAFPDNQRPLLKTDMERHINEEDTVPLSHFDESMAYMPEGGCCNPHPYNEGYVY
# Procedure, shortened: as §1
sequence,measurement,setting,value
TCTGGG,binding signal,FEV,"1.13 fold enrichment (6-mer frequency, TF over GST control)"
same,binding signal,ETV5,"1.13 fold enrichment (6-mer frequency, TF over GST control)"
same,binding signal,HSF1,"1.4 fold enrichment (6-mer frequency, TF over GST control)"
same,binding signal,SPIC,"1.11 fold enrichment (6-mer frequency, TF over GST control)"
same,binding signal,ELF4,"1.08 fold enrichment (6-mer frequency, TF over GST control)"
same,binding signal,ELK4,"1.22 fold enrichment (6-mer frequency, TF over GST control)"
same,binding signal,ETV2,"1.19 fold enrichment (6-mer frequency, TF over GST control)"
same,binding signal,ELF3,"1.12 fold enrichment (6-mer frequency, TF over GST control)"
same,binding signal,CRX,"1.1 fold enrichment (6-mer frequency, TF over GST control)"
same,binding signal,ETV1,"1.04 fold enrichment (6-mer frequency, TF over GST control)"
